In PubChem BioAssay (NCI) one finds growth data, which are given here for 34 molecules.

Values joined by “and” are separate entries in the source; they are usually repeats but may differ in a detail not shown here. Equal values may be shown once. The panel holds about 83,000 compounds, 20% with a hit somewhere; the sample as a whole holds those more often.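 Compound tested at a single concentration for 48 hours in 96-well plates; a percent growth value below 10 was scored as active.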 Active and inactive are the calls of the source.

The subject of one assay is TK-10 renal. Description: NCI-60 one-dose screen, 48 h (100 = growth as untreated, 0 = no growth, -100 = all killed). The following applies: 10 µM unless noted.
`CC1=C(C)C(=O)C(Nc2cccc(C(=O)OC(C)(C)C)c2)=CC1=O`: the growth was 125% (inactive). Same read-out and setting: in the case of `CCCC/C(=C\c1ccc(O)c(O)c1)C(=O)NC(Cc1ccccc1)C(=O)C(=O)NCCc1ccc(OC)cc1` (centres undefined) it was 107% (inactive); in that of `CCN(CC)c1ccc(/C=N/NC(=O)c2ccc(NS(C)(=O)=O)cc2)c(O)c1`, 47.9% (inactive). In the case of `O=C(/C=C/C=C/c1csc(Br)n1)NO`, the growth is 86.6% (inactive). As to `O=C(CCCCCCNC(=O)C(O)(O)C(F)(F)F)Nc1ncc(-c2ccc(Br)cc2)s1`, the growth is -20.2% (active).

As to `Cc1cc(C)cc(NC2=C(Cl)C(=O)c3nc(C)ccc3C2=O)c1`, the growth was 128% (inactive). On the same count and under the same terms, in the case of `C[C@@H]1OCC2(CCN(c3cnc(C(=O)Nc4cc(F)cc5cccnc45)cn3)CC2)[C@@H]1N` it was 90.8% (inactive). The same measure, in the same setting: the result for `CN1CCN(c2ccc(Nc3nc(NCCCNS(=O)(=O)c4ccccc4)c4sccc4n3)cc2)CC1` reads 145% (inactive); that for `CCCCCCNC(=O)Oc1ccc(/C(=C(/C)c2ccc(OC)cc2)c2ccc(OCCN3CCCCCC3)cc2)cc1`, 92.1% (inactive). Turning to `O=[N+]([O-])c1ccc(NC(=S)NNC(=S)Nc2ccc(Br)cc2)cc1`, the growth is 127% (inactive).

`C#C[C@]1(O)CC[C@H]2[C@@H]3CC=C4c5sc(N6CCN(C)CC6)nc5CC[C@]4(C)[C@H]3CC[C@@]21C`: the growth is 100% (inactive). The same measure, in the same setting: in the case of `CN1CCN(Cc2ccc(NC(=O)c3cncc(C#Cc4cnc5ccc(NCCO)nn45)c3)cc2C(F)(F)F)CC1` it was -16.3% (active); in that of `C#CCOc1cccc(/C(N)=N/C(N)=N/c2nc3ccccc3s2)c1`, 148% (inactive); in that of `NC(N)=NS(=O)(=O)c1ccc(N=Nc2c(N)nn(-c3ccc([N+](=O)[O-])cc3[N+](=O)[O-])c2N)cc1`, 120% (inactive). On to `N#Cc1c(-c2cccs2)cc(-c2cnccn2)nc1SCC(=O)N/N=C/c1cccs1`, for which the growth was 65.1% (inactive).

In the case of `COc1cc(C(=O)c2cc(C(C)=O)c3ccc(C)cn23)cc(OC)c1OC`, the growth was 76.3% (inactive). Take `Brc1ccc(-c2cc(-c3ccc4c(c3)OCCO4)n[nH]2)s1`: the growth is 105% (inactive).

Another assay has as its system ACHN renal. Described as above. To be noted: 10 µM unless noted.
Regarding `N#Cc1nc(-c2ccccc2)oc1N1CCC(C2(C(F)(F)F)N=N2)CC1`, the growth was 102% (inactive). On the same count and under the same terms, in the case of `CNC(=O)c1cc(N2CCc3cc(NC(=O)Nc4ccc(N5CCOCC5)c(C(F)(F)F)c4)ccc32)ccn1` it was 26.3% (inactive). Still for that read-out and setting: the result for `O=C(CCCCCCNC(=O)C(O)(O)C(F)(F)F)Nc1ccc(Br)cc1` reads -15.8% (active); that for `Cc1csc(/N=C(N)/N=C(\N)c2cccnc2)n1`, 78.4% (inactive); that for `C=C1CCc2nc(SCC(=O)O)ccc2N1`, 102% (inactive).

As for `CCCCOc1ccc(S(=O)(=O)N2CCN(c3nc(C)cc(N4CCOCC4)n3)CC2)cc1`, the growth is 15.3% (inactive). On the same count and under the same terms, in the case of `CCn1c2ccc(/C=N/N(C)S(=O)(=O)CCN(C)C)cc2c2cc(/C=N/N(C)S(=O)(=O)CCN(C)C)ccc21` it was 70.2% (inactive); in that of `NCCNC(=O)c1cccc(COc2ccccc2NC(=O)c2cc(Br)c(Br)[nH]2)c1`, 101% (inactive). As to `CNC(=O)Nc1ccc(Nc2cc(-c3ccc(-n4cccn4)cc3)[nH]n2)c(C)c1`, the growth is 109% (inactive). As to `CCN(CC)c1ccc(/C=N/NC(=O)c2ccc(S(N)(=O)=O)cc2)c(O)c1`, the growth is 14.8% (inactive). Same read-out and setting: the result for `COc1cc(-c2nc(-c3ccccc3)[nH]c2-c2ccnc(NCCCNS(=O)(=O)c3cccc(F)c3)n2)ccc1F` reads 88.7% (inactive); that for `C/C=C/CC(C)C(O)[C@H](NC(=O)[C@@H]1CCCN1C(=O)[C@](C)(CC)NC(=O)CCCCCCCCC)C(=O)N[C@@](C)(CC)C(=O)N[C@@H](CCC(N)=O)C(=O)N[C@H](CCC(N)=O)C(=O)NC(C)(C)C(=O)NC(C)(C)C(=O)N[C@@H](CCC(N)=O)C(=O)N[C@H](CC(C)C)C(=O)N[C@H](CO)CC(C)C` (some centres undefined), 76.8% (inactive) and -79.3% (active). On the same count and under the same terms, in the case of `O=S(=O)(NCCCNc1nccc(-c2[nH]c(-c3ccccc3)nc2-c2ccc(F)c(O)c2)n1)c1ccc(C(F)(F)F)cc1` it was 58.7% (inactive); in that of `N#Cc1c(-c2cccs2)c(C#N)c(=O)n(Cc2nc3ccccc3[nH]2)c1N`, 96.8% (inactive). For the molecule `Cc1ccc2c(n1)C(=O)C(Cl)=C(Nc1ccccc1C(=O)OC(C)(C)C)C2=O`, the growth was -73.6% (active). Same read-out and setting: the result for `Brc1cccc(-c2cc(-c3ccc4c(c3)OC=CO4)[nH]n2)c1` reads 43.7% (inactive). On the same count and under the same terms, the result for `CN1CCN(CCCCCC(=O)Nc2nc(-c3cccc(NS(=O)(=O)c4cccc5c(N(C)C)cccc45)c3)cs2)CC1` reads 88.4% (inactive).
